For 13 compounds, growth results are on record in PubChem BioAssay (NCI).

Test systems include SK-MEL-2 melanoma; EKVX NSCLC; SN12C renal; UO-31 renal; TK-10 renal; ACHN renal; CAKI-1 renal; A498 renal; CCRF-CEM leukemia; MOLT-4 leukemia.
Common to all, as to assay: NCI-60 one-dose screen, 48 h (100 = growth as untreated, 0 = no growth, -100 = all killed)
What all share (conditions): 10 µM unless noted

Compounds without any hit were thinned out: in the full panel of roughly 83,000, 20% have a hit.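 For each line, cells grew in 96-well plates with the test compound present at a single concentration for 48 hours.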 Values without a mark were called inactive. The source made the active and inactive calls. The calls were made as follows: active = growth percent below 10; inactive = the rest.

In the case of `CCCCSc1nc(Nc2ccc(C(C)=O)cc2)c(C#N)c(-c2ccc(OC)cc2)n1`, the growth with SK-MEL-2 melanoma is 114%; in the assay on EKVX NSCLC it was 65.1%; in the assay on SN12C renal, 27.9%; in the assay with UO-31 renal, 14.5%; with TK-10 renal it was -3.09% (active); in the assay on ACHN renal, 2.58% (active). Also, the growth in the assay with CAKI-1 renal was 34%; in the assay on A498 renal, 59.7%; with CCRF-CEM leukemia it was 100%; in the assay on MOLT-4 leukemia, 88%.
In the case of `COc1ccc2c(c1)c(/C=N/Nc1ccc3ccccc3n1)cn2C`, the growth in the assay with SK-MEL-2 melanoma was 81.8%; in the assay on EKVX NSCLC it was 53.1%; in the assay with SN12C renal it was -71.7% (active); with UO-31 renal, -31.3% (active); in the assay with TK-10 renal it was 43.4%; in the assay with ACHN renal, -85.4% (active). Moreover, the growth in the assay with CAKI-1 renal was -45.4% (active); in the assay with A498 renal it was 83.3%; in the assay on CCRF-CEM leukemia, 10.8%; in the assay on MOLT-4 leukemia, -27.4% (active).
Turning to `COC(=O)/C=C/c1cccc2c1C(=O)NC(C)(c1cc3cc4ccccc4cc3oc1=O)N2` (stereo not given), the growth with SK-MEL-2 melanoma was 79.4%; in the assay with EKVX NSCLC, 67.5%; with SN12C renal, 35.1%; with UO-31 renal, 65.4%; in the assay on TK-10 renal, 99.7%; with ACHN renal, 40.1%. The growth is 61.9% in the assay with CAKI-1 renal, 90.6% with A498 renal, 53% in the assay on CCRF-CEM leukemia and 58.7% in the assay on MOLT-4 leukemia.
Turning to `O=C(/C=C/c1ccc(-c2ccccc2)cc1)c1nc2ccccc2n1Cc1ccc(Br)cc1`, the growth with SK-MEL-2 melanoma was 65.8%; with EKVX NSCLC, 52.3%; in the assay on SN12C renal, 77.2%; in the assay on UO-31 renal it was 46.3%; in the assay with TK-10 renal it was 35.3%; with ACHN renal, 32.7%. Also, the growth in the assay with CAKI-1 renal was 50.4%; with A498 renal it was 104%; with CCRF-CEM leukemia it was 11.1%; in the assay on MOLT-4 leukemia, -14.4% (active).
On to `C#CCOc1cc(N(CC)CC)ccc1C(C(=O)NC(C)(C)C)N(C(=O)C1CCc2cc(F)ccc2O1)c1ccccc1F` (stereo not given), for which the growth in the assay on SK-MEL-2 melanoma is -39.4% (active); with EKVX NSCLC, 44.5%; in the assay with SN12C renal, 43.7%; with UO-31 renal it was 23.3%; in the assay with TK-10 renal it was 45%; with ACHN renal it was 18.7%. The growth with CAKI-1 renal is 22.4%; in the assay with A498 renal it was 33.3%; in the assay on CCRF-CEM leukemia, 31.8%; with MOLT-4 leukemia it was 5.25% (active).
On to `C=C1CC[C@@H]2[C@]3(C)COC(c4cn[nH]c4-c4ccc(Br)cc4)O[C@@H]3CC[C@@]2(C)[C@@H]1C/C=C1/C(=O)OCC1O` (stereo not given in full), for which the growth with SK-MEL-2 melanoma is -68.4% (active); in the assay with EKVX NSCLC, -51% (active); with SN12C renal, -64.9% (active); in the assay with UO-31 renal, -92.1% (active); with TK-10 renal it was -65% (active); in the assay with ACHN renal it was -100% (active). Moreover, the growth in the assay on CAKI-1 renal was -40.9% (active); with A498 renal, 97.8%; with CCRF-CEM leukemia, -6.18% (active); with MOLT-4 leukemia, 2.63% (active).
In the case of `CSc1ccc(NC(=O)c2ccc3nn(/C(C#N)=C/c4ccccn4)nc3c2)cc1`, the growth with SK-MEL-2 melanoma was -89.9% (active); in the assay on EKVX NSCLC, -99% (active); with SN12C renal, -65.7% (active); in the assay with UO-31 renal, -99% (active); in the assay with TK-10 renal, -94.7% (active); in the assay on ACHN renal, -95.3% (active). Further, the growth with CAKI-1 renal was -90.9% (active); with A498 renal it was -33.9% (active); with CCRF-CEM leukemia, -47.8% (active); with MOLT-4 leukemia, -20.4% (active).
With `CN(C)c1nc(NCCNS(=O)(=O)c2ccc(C3=Nc4c(N)nc(N)nc4NC(c4ccccc4)C3)cc2)nc(Nc2ccc(F)cc2)n1` (stereo not given), the growth was 68.6% with SK-MEL-2 melanoma; 51.4% in the assay with EKVX NSCLC; 37.8% in the assay with SN12C renal; 69% in the assay on UO-31 renal; 65% with TK-10 renal; 76.3% with ACHN renal. In addition, the growth in the assay with CAKI-1 renal is 61.2%; with A498 renal it was 57.3%; with CCRF-CEM leukemia, 22.2%; in the assay with MOLT-4 leukemia it was 2.62% (active).
As for `O=C(NN1C(=O)/C(=C/C=C/c2ccc([N+](=O)[O-])o2)SC1=S)c1cccc(O)c1`, the growth was -88.2% (active) with SK-MEL-2 melanoma; -96.8% (active) with EKVX NSCLC; -99.8% (active) in the assay on SN12C renal; -98.6% (active) in the assay on UO-31 renal; -96.3% (active) with TK-10 renal; -100% (active) in the assay with ACHN renal. Further, the growth with CAKI-1 renal is -100% (active); in the assay with A498 renal, 2.42% (active); in the assay on CCRF-CEM leukemia, 0.334% (active); in the assay on MOLT-4 leukemia, 2.92% (active).
With `Cc1cc2c(cc1Cl)C(=O)/C(=C/c1ccc(F)cc1)O2`, the growth with SK-MEL-2 melanoma is 122%; with EKVX NSCLC it was 90.8%; with SN12C renal it was 82.1%; in the assay on UO-31 renal, -80.7% (active); in the assay with TK-10 renal, 125%; in the assay on ACHN renal, 96.9%. Moreover, the growth was 75.3% with CAKI-1 renal, 149% in the assay with A498 renal, 94.5% with CCRF-CEM leukemia and 84.3% in the assay on MOLT-4 leukemia.
On to `Cc1cc(C)cc(NC(=O)Cn2cc(COn3nnc4ccccc43)nn2)c1`, for which the growth in the assay on SK-MEL-2 melanoma was 105%; in the assay on EKVX NSCLC it was 102%; in the assay on SN12C renal it was 97.3%; in the assay with UO-31 renal it was 92.5%; in the assay with TK-10 renal it was 100%; in the assay on ACHN renal it was 100%. For the same compound, the growth with CAKI-1 renal is 97.4%; in the assay on A498 renal, 118%; in the assay with CCRF-CEM leukemia it was 105%; with MOLT-4 leukemia it was 100%.
On to `C#CCOc1ccc(/C=N/Nc2nc(-c3cc4cc(Br)ccc4oc3=O)cs2)cc1OC`, for which the growth with SK-MEL-2 melanoma was 105%; in the assay with EKVX NSCLC it was 78.9%; in the assay with SN12C renal, 72.8%; in the assay on UO-31 renal, 89.7%; in the assay on TK-10 renal it was 102%; in the assay with ACHN renal, 71%. Besides, the growth was 67.9% with CAKI-1 renal, 50.1% in the assay on A498 renal, 100% in the assay on CCRF-CEM leukemia and 92.8% with MOLT-4 leukemia.
Consider `Cc1ccc(-c2nc(C#N)c(S(=O)(=O)N3CCN(S(=O)(=O)c4ccccc4)CC3)o2)cc1`, for which the growth in the assay with SK-MEL-2 melanoma was 48%; in the assay on EKVX NSCLC, 63.1%; in the assay with SN12C renal, 3.58% (active); in the assay on UO-31 renal, -67.7% (active); in the assay on TK-10 renal, 81.2%; in the assay with ACHN renal, -36.9% (active). The growth with CAKI-1 renal was 47%; with A498 renal, 123%; in the assay with CCRF-CEM leukemia, -33.6% (active); with MOLT-4 leukemia, -20.5% (active).
